Assay [1] deals with TRPC4 beta (transient receptor potential cation channel C4), mouse. Put plainly: activators of mouse TRPC4 channel, confirmation, cell-based, Fluo4 calcium, HEK293 TRPC4beta/mu-opioid, duplicates, 10 µM (AID 2426;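 active = fluorescence ratio normalized to control raised more than 50% in primary screen plus both repeat runs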;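 as to activation: percent rise of integrated ratio over buffer wells lacking compound which define 0%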). To be noted: Fluo4 calcium fluorescence, at 10 µM; active compounds read high.
Assay [2] has as its system transient receptor potential cation channel C4 beta (TRPC4), mouse. Put plainly: activators of mouse TRPC4 channel, confirmation, cell-based, second round, Fluo4, HEK293 TRPC4beta/mu-opioid, 1 µM (AID 2461;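 active = primary screen active and over 50% activation in each of two duplicate runs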;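 as to activation: 0% = wells without test compound as baseline of integrated fluorescence ratio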). To be noted: Fluo4 calcium fluorescence, at 1 µM; active compounds read high.
In assay [3] the test system is TRPC4 (transient receptor potential cation channel C4 beta), mouse. As to the kind of experiment: positive allosteric modulators of mouse TRPC4, confirmation, cell-based, second round, Fluo-4, HEK293 TRPC4beta/mu-opioid, 1 µM (AID 2554;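 active = primary screen hit whose fluorescence ratio, in both repeats, exceeds the weak agonist control mean by 3 SD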). To be noted: DAMGO EC20, Fluo-4 calcium flux, at 1 µM; active compounds read high. (A change in cytosolic calcium serves as a functional read-out for many receptors and channels.)

In assay [4] the test system is TRPC4 beta (transient receptor potential cation channel C4), mouse. As to the kind of experiment: positive allosteric modulators of mouse TRPC4, confirmation, cell-based, Fluo-4, HEK293 TRPC4beta/mu-opioid (AID 2555;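 active = primary screen hit whose calcium fluorescence ratio, in both repeats, exceeds the weak agonist control mean by 3 SD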). Conditions: DAMGO EC20, Fluo-4 calcium flux, at 10 µM; active compounds read high.
Assay [5] has as its target Short transient receptor potential channel 4 (Mus musculus) (UniProt Q9QUQ5). As to the kind of experiment: inhibitors of mouse TRPC4 channel, confirmation, cell-based, Fluo4, HEK293 TRPC4beta/mu-opioid (AID 2636;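 active = calcium signal cut by more than 3 SD below the full-agonist control yet still positive, in both repeats and the earlier primary screen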). To be noted: DAMGO, Fluo4 calcium flux, at 10 µM; active compounds read high.
For assay [6] the target is unchanged. Put plainly: inhibitors of mouse TRPC4 channel, confirmation, cell-based, second round, Fluo4, HEK293 TRPC4beta/mu-opioid, 1 µM (AID 2637;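 active = calcium signal ratio cut to more than 3 SD under the fully stimulated control mean yet still positive, in both repeats and the primary screen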). To be noted: Fluo4 calcium flux, DAMGO, at 1 µM; active compounds read high.
The target is the same in assay [7]. As to the kind of experiment: TRPC4 positive allosteric modulators, dose response, cell-based, HEK293 TRPC4/mu-opioid, Fluo-4 calcium, EC20 DAMGO (AID 434941;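 active = earlier screen potentiator hit that boosts the TRPC4 ion channel at some dose, with a dose response; inactive = no potentiation, no dose response, or not a prior hit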;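 also: calcium entry triggered by an EC20 dose of DAMGO at the co-expressed mu-opioid receptor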).
Assay [8] shares this target. As to the kind of experiment: mouse TRPC4 channel inhibitors, dose response, cell-based, HEK293 TRPC4/mu-opioid, Fluo-4 calcium (AID 434942;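 active = primary screen inhibitor hit that blocks the TRPC4 channel at some tested dose, yielding a dose curve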).
Assay [9] addresses Short transient receptor potential channel 6 (Mus musculus) (UniProt Q61143). As to the kind of experiment: inhibition of mouse TRPC6 channel, confirmation, selectivity assay for TRPC4 inhibitor project, cell-based, HEK293, membrane potential dye, duplicate (AID 434948;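 active = active in primary screen and both duplicates, each dropping signal beyond three positive-control SD with fluorescence still positive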). Conditions: HEK293 TRPC6, membrane potential dye fluorescence, at 10 µM, stimulated with maximal-effect acetylcholine; active compounds read high.

Assay [10] shares this target. As to the kind of experiment: activation of mouse TRPC6 channel, confirmation, selectivity assay for TRPC4 activator project, cell-based, HEK293, membrane potential dye, duplicate (AID 434950;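 active = membrane potential signal rise above negative control mean plus 3 SD in both duplicates, also active in the earlier TRPC4 screen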;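 as to activation: 0% = buffer only wells and 100% = acetylcholine maximal-effect wells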). Conditions: HEK293 TRPC6, membrane potential fluorescence, at 10 µM; active compounds read high.
Assay [11] shares this target. As to the kind of experiment: TRPC6 potentiation by TRPC4 potentiator hits, confirmation, selectivity assay for TRPC4 potentiator project, HEK293 cells, membrane potential dye, duplicate (AID 434952;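 active = compound raising the membrane signal above positive-control mean plus 3 SD in both repeats, and a primary screen hit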). Conditions: HEK293 TRPC6, membrane potential dye fluorescence, at 10 µM, maximal acetylcholine added after compound; active compounds read high.
The target in assay [12] is Short transient receptor potential channel 4 (Mus musculus) (UniProt Q9QUQ5). As to the kind of experiment: calcium flux activators in TRPC4/5HT1a cells, counter-screen for TRPC4 activator project, cell-based, second counter screen, HEK293 TRPC4/5HT1a, Fluo-4 (AID 434977;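 active = calcium signal rise above buffer-control mean plus 5 SD in both duplicates, and also a hit in the primary screen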;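 as to activation: plate controls were assay buffer for no effect and maximal serotonin response for full effect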). To be noted: Fluo-4 calcium flux, at 10 µM; active compounds read high.
Sequence of Short transient receptor potential channel 4 (Mus musculus) (Q9QUQ5 whole entry, looked up): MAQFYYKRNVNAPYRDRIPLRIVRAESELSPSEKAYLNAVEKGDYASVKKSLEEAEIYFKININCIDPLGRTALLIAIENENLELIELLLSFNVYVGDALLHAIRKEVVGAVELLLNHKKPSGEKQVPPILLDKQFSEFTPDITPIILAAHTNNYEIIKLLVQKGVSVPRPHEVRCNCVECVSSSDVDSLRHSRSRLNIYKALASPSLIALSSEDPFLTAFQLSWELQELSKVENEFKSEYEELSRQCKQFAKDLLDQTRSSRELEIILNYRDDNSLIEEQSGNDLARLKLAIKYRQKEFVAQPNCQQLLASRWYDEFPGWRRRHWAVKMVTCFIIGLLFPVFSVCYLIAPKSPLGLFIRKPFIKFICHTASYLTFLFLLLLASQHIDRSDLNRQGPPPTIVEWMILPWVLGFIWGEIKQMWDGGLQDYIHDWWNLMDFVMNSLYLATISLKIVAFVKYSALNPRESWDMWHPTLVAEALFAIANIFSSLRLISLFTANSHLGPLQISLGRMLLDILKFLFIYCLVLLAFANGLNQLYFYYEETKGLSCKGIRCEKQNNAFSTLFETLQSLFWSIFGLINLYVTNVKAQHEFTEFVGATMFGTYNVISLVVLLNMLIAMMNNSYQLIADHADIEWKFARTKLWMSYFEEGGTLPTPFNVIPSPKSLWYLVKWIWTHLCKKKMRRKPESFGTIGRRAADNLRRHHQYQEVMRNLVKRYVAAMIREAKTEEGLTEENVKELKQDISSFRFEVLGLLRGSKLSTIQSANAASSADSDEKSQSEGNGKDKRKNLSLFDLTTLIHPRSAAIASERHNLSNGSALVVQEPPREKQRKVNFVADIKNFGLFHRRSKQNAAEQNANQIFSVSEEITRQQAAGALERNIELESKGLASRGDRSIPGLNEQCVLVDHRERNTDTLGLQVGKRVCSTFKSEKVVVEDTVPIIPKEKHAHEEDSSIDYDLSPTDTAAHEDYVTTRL
Assay [13] is described as follows: calcium flux inhibitors in TRPC4/5HT1a cells, confirmation, counter-screen for TRPC4 inhibitor project, cell-based, second counter screen, HEK293 TRPC4/5HT1a, Fluo-4 (AID 434978;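 active = primary screen active whose calcium signal fell more than 3 SD beyond the full-serotonin control mean in both duplicate plates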;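 also: serotonin given first at submaximal then at maximal dose after compound preincubation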). To be noted: Fluo-4 calcium flux, at 10 µM, serotonin added to trigger calcium flux; active compounds read high.
In assay [14] the test system is TRPC4 (mouse), co-expressed with 5HT1a in HEK293. Put plainly: calcium flux potentiators in TRPC4/5HT1a cells, confirmation, counter-screen for TRPC4 potentiator project, cell-based, second counter screen, HEK293 TRPC4/5HT1a, Fluo-4 (AID 434979). To be noted: Fluo-4 calcium flux, at 10 µM, serotonin added at its EC20 dose; active compounds read high.
The nature of assay [15]: calcium flux activation in mu-opioid HEK293 cells, confirmation, counter-screen for TRPC4 activator project, cell-based, HEK293 mu-opioid receptor line (AID 449723;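 active = hit in primary screen, with calcium signal over 5 SD above buffer well mean in both duplicates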;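 also: counter screen cells carry the mu-opioid receptor alone and lack TRPC4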). Conditions: Fluo-4 calcium fluorescence, at 10 µM; active compounds read high.
Assay [16] is described as follows: calcium flux enhancement in mu-opioid HEK293 cells, confirmation, counter-screen for TRPC4 allosteric potentiator project, cell-based, HEK293 mu-opioid receptor line (AID 449724;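 active = calcium signal rise more than 3 SD above the low-dose agonist control mean, in both duplicate plates and the primary screen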;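 also: HEK293 cells carrying mu-opioid receptor only with no TRPC4 channel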). To be noted: Fluo-4 calcium flux, at 10 µM, compound added before EC20 DAMGO stimulus; active compounds read high.

For part of these data: Results with a measured potency or affinity are listed apart. Calls of active or inactive are those of the source.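 The calls were made as follows, unless noted: active = signal rise over 3 SD above mean of control wells given weak agonist, in both repeats and first screen; inactive = the rest.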

Sequence of Short transient receptor potential channel 6 (Mus musculus) (Q61143 whole entry, looked up): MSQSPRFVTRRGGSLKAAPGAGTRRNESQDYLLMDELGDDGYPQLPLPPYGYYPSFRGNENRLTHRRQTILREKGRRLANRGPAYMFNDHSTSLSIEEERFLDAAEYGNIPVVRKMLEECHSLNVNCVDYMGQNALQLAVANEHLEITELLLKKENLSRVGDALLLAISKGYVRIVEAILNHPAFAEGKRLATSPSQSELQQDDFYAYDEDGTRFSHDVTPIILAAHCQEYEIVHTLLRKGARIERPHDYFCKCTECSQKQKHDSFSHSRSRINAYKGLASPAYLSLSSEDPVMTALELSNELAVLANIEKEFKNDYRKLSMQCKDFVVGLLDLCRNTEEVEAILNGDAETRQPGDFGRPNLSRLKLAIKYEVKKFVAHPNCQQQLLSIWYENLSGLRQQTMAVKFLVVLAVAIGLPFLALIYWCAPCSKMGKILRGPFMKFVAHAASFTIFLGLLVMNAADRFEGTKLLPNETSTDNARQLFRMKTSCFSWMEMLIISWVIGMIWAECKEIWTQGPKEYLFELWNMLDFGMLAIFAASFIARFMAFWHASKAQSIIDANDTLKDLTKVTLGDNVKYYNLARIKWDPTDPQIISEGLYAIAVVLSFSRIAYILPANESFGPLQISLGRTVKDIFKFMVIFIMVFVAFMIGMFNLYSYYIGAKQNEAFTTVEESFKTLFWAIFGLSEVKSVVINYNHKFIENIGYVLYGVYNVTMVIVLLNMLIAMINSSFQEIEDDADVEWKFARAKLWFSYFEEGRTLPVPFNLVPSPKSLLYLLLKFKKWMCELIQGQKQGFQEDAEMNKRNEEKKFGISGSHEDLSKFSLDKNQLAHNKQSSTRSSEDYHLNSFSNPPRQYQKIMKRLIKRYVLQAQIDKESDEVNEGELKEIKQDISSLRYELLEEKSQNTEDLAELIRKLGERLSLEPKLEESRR

In the case of `Cc1cc2nc3s/c(=C/c4ccc(-c5ccccc5C(=O)O)o4)c(=O)n3c2cc1C`, the activation is 177% (active) in [1], 675% (active) in assay [10], 112% (active) in assay [12] and 136% (active) in assay [15]. For the same compound, the outcome in assay [2], in [3], in assay [4], in assay [5], in [6] and in [7] was inactive. Also, the outcome in [8], in [9], in assay [11], in [13], in assay [14] and in assay [16] was inactive.

Regarding `O=C(CC1C(=O)NCCN1Cc1ccccc1C(F)(F)F)NCCc1ccccn1` (stereo not given), the activation in assay [1] was 106% (active); in assay [12], 26.7% (active). The outcome in [2], in [3], in assay [4], in [5], in [6] and in assay [7] was inactive. In addition, the outcome in [8], in assay [9], in assay [10], in assay [11], in assay [13] and in [14] was inactive. The outcome in [15] and in [16] was inactive.

In the case of `CN1CCN(C(=O)c2cccn(Cc3c(Cl)cccc3Cl)c2=O)CC1`, the activation in assay [1] is 147% (active); in assay [2] it was 88% (active); in assay [12], 42.6% (active). The result in [3], in assay [4], in assay [5], in [6], in [7] and in assay [8] was inactive. The compound was called inactive in [9], in assay [10], in assay [11], in [13], in assay [14] and in [15]. Moreover, the result in assay [16] was inactive.

Consider `O=C1NCN(c2ccccc2)C12CCN(CCCC(c1ccc(F)cc1)c1ccc(F)cc1)CC2`, for which the outcome in [1], in [2], in assay [3], in assay [4], in assay [5] and in assay [6] was inactive. The result in assay [7], in assay [8], in [9], in assay [11], in assay [12] and in assay [13] was inactive. Further, the outcome in assay [14], in assay [15] and in assay [16] was inactive. Besides, in assay [10], the activation is 31% (active).

`CN(C)CCCN(C(=O)c1ccc(S(=O)(=O)N2CCc3ccccc3C2)cc1)c1nc2c(F)cc(F)cc2s1`: the activation in assay [1] was 73% (active). The result in assay [2], in assay [3], in assay [4], in [5], in [6] and in assay [7] was inactive. Further, the result in assay [8], in assay [9], in [10], in [11], in assay [12] and in assay [13] was inactive. The outcome in assay [14], in [15] and in assay [16] was inactive.

Consider `CC(=O)NC(CC(=O)NCC(c1ccco1)N(C)C)c1ccccc1` (stereo not given), for which the activation was 98% (active) in assay [1] and 78% (active) in assay [2]. Moreover, the outcome in assay [3], in assay [4], in [5], in [6], in [7] and in [8] was inactive. Moreover, the result in assay [9], in assay [10], in assay [11], in [12], in assay [13] and in assay [14] was inactive. The result in [15] and in [16] was inactive.

Regarding `COc1cc2c(cc1OC)C(C)N(C(=O)C(NC(=O)c1ccccc1)C(C)C)CC2` (stereo not given), the activation in assay [1] was 130% (active); in assay [10] it was 31% (active). Moreover, the outcome in [2], in assay [3], in [4], in assay [5], in assay [6] and in [7] was inactive. Further, the result in [8], in [9], in assay [11], in [12], in [13] and in assay [14] was inactive. The outcome in [15] and in assay [16] was inactive.

Turning to `COc1c2c(cc3c1C(CC(O)Cc1ccccc1)N(C)CC3)OCO2` (stereo not given), the values for the activation in assay [1] and in assay [10] were 110% (active) and 43% (active), respectively. Further, the outcome in [2], in assay [3], in assay [4], in [5], in assay [6] and in [7] was inactive. The result in [8], in assay [9], in assay [11], in assay [12], in [13] and in assay [14] was inactive. In addition, the result in assay [15] and in [16] was inactive.

With `O=C(NC(=S)NNC(=O)c1ccccc1[N+](=O)[O-])c1ccc(Br)cc1`, the results for the activation in assay [1], in assay [10] and in assay [15] were 141% (active), 29% (active) and 15.6% (active), respectively. Besides, the result in assay [2], in [3], in assay [4], in assay [5], in [6] and in assay [7] was inactive. Also, the result in [8], in assay [9], in assay [11], in assay [12], in [13] and in assay [14] was inactive. Moreover, in [16], the outcome was inactive.

Turning to `CC(CN1CCCC(C(N)=O)C1)c1ccccc1` (stereo not given), the activation is 147% (active) in assay [1], 65% (active) in [2], 30.5% (active) in [10] and 42% (active) in [12]. The outcome in assay [3], in assay [4], in assay [5], in assay [6], in assay [7] and in [8] was inactive. In addition, the compound was classed as inactive in assay [9], in [11], in assay [13], in [14], in assay [15] and in assay [16].

Take `CCCCN(CC)CCNC(=O)Cn1cc2c(n1)-c1c(oc(C(=O)N3CCCC3)c1C)CC2`: the activation is 65% (active) in assay [1], 34% (active) in assay [10] and 18.6% (active) in assay [12]. For the same compound, the outcome in assay [2], in assay [3], in assay [4], in [5], in [6] and in [7] was inactive. Further, the result in [8], in assay [9], in assay [11], in assay [13], in [14] and in assay [15] was inactive. For the same compound, the outcome in assay [16] was inactive.

For `COc1ccc(C(CNC(=O)COc2ccccc2OC)N(C)C)cc1OC` (stereo not given), the activation in assay [1] was 133% (active); in [10], 35% (active). Moreover, the outcome in [2], in assay [3], in assay [4], in [5], in assay [6] and in assay [7] was inactive. The result in [8], in assay [9], in assay [11], in [12], in assay [13] and in assay [14] was inactive. The result in [15] and in assay [16] was inactive.

As to `CCN1/C(=C\c2ccc3cc(C)ccc3[n+]2CC)Sc2cc(C)c(C)cc21`, the activation in [1] was 177% (active); in assay [12] it was 66.7% (active); in assay [15], 152% (active); in assay [16], 1520% (active). Besides, the result in assay [2], in assay [3], in assay [5], in assay [6], in [7] and in [8] was inactive. The compound was called inactive in assay [9], in assay [10], in assay [11] and in [13]. In addition, the potentiation in assay [4] is 59% (active); in [14] it was 41.7% (active).

With `OCCC1CN(Cc2ccccc2-c2ccco2)CCN1Cc1ccccc1` (stereo not given), the outcome in [1], in assay [2], in assay [3], in [4], in assay [5] and in [6] was inactive. In addition, the outcome in assay [7], in assay [8], in assay [9], in [11], in assay [13] and in assay [14] was inactive. The outcome in assay [15] and in [16] was inactive. Also, the activation was 63.5% (active) in assay [10] and 17.2% (active) in assay [12].

In the case of `Cc1onc(-c2ccccc2Cl)c1C(=O)N1CCN(C/C=C/c2ccccc2)CC1`, the values for the activation in assay [1] and in [10] were 190% (active) and 38.5% (active), respectively. Further, the outcome in assay [2], in [3], in assay [4], in assay [5], in [6] and in assay [7] was inactive. The outcome in [8], in assay [9], in [11], in assay [12], in assay [13] and in assay [14] was inactive. Also, the result in assay [15] and in [16] was inactive.
